# Reference: PubChem BioAssay (EPA / NIEHS)
# Results filed as inconclusive are left out. Activity calls are given as the source filed them. How the source made its calls: active means hit-call score of the fitted dose curve at least 0.9, where 1 is the maximum; inconclusive means response in the unintended direction; inactive means score below 0.9.
# Assays:
# [1] = target: Mitogen-activated protein kinase 3 (Homo sapiens) (UniProt P27361); assay: NVS_ENZ_hMAPK3: NovaScreen (NVS) Enzymatic Assay for human Mitogen-Activated Protein Kinase 3 (MAPK 3) (AID 2283177)
# Sequence of Mitogen-activated protein kinase 3 (Homo sapiens) (P27361 whole entry, looked up): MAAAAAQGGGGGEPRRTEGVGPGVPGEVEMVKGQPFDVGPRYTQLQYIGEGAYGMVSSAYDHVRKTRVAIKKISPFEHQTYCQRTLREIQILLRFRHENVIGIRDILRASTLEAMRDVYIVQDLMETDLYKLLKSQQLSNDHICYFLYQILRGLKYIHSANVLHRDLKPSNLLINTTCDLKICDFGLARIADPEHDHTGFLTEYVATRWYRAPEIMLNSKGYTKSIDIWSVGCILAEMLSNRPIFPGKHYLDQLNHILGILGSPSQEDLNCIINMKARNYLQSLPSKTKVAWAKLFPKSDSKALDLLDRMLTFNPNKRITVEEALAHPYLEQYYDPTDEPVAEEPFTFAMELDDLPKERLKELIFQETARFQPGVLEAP
# Summary of the method: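 Chemicals were first tested in duplicate at 25 uM, with hits re-run as concentration series (max 50 uM). Recombinant enzyme activity, measured 1 h post-dose in a cell-free format, was read by fluorescence/mobility shift relative to DMSO.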
# [2] = target: Collagenase 3 (Homo sapiens) (UniProt P45452); assay: NVS_ENZ_hMMP13: NovaScreen (NVS) Enzymatic Assay for human Matrix Metalloproteinase-13 (MMP13) (AID 2283182)
# Summary of the method: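 Recombinant MMP13 cleaving fluorescent substrate, cell-free, measured 1 h after dosing. Primary duplicate screen at 25 uM; actives tested in concentration-response up to 50 uM; loss of signal relative to DMSO.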
# [3] = target: human Matrix Metalloproteinase-9 (MMP9), MMP9 (gene 4318) (UniProt P14780); assay: NVS_ENZ_hMMP9: NovaScreen (NVS) Enzymatic Assay for human Matrix Metalloproteinase-9 (MMP9) (AID 2283190);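 further: cell-free recombinant MMP9 protease activity read by fluorescent substrate signal; active means inhibition seen as loss of fluorescence signal versus DMSO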
# Sequence of human Matrix Metalloproteinase-9 (MMP9), MMP9 (gene 4318) (P14780 whole entry, looked up): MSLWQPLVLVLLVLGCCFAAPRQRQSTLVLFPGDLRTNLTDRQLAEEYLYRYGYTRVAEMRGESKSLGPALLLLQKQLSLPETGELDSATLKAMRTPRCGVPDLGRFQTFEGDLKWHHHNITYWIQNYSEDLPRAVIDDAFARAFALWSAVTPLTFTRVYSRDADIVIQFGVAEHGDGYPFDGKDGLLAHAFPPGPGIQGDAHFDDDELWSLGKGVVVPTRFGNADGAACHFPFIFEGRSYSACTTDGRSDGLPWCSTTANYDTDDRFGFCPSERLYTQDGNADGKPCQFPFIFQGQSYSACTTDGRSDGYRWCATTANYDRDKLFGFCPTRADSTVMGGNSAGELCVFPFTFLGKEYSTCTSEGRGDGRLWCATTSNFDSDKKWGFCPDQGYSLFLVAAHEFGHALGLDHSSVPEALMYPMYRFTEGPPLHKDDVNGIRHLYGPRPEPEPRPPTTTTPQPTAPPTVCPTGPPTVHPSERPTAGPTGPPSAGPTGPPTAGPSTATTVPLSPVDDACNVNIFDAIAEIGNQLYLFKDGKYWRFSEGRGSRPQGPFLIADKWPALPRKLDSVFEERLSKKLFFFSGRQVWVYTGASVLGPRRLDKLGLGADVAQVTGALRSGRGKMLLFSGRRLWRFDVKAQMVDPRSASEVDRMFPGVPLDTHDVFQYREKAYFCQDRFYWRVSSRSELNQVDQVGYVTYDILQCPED
# Summary of the method: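 Cell-free recombinant MMP9 enzyme activity measured by fluorescence intensity 1 h after dosing. Primary screen in duplicate at 25 uM, actives followed in concentration series; loss of signal relative to DMSO.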
# [4] = target: human c-Jun N-terminal Kinases (JNK2), MAPK9 (gene 5601) (UniProt P45984); assay: NVS_ENZ_hJNK2: NovaScreen (NVS) Enzymatic Assay for human c-Jun N-terminal Kinases (JNK2) (AID 2283171)
# Sequence of human c-Jun N-terminal Kinases (JNK2), MAPK9 (gene 5601) (P45984 whole entry, looked up): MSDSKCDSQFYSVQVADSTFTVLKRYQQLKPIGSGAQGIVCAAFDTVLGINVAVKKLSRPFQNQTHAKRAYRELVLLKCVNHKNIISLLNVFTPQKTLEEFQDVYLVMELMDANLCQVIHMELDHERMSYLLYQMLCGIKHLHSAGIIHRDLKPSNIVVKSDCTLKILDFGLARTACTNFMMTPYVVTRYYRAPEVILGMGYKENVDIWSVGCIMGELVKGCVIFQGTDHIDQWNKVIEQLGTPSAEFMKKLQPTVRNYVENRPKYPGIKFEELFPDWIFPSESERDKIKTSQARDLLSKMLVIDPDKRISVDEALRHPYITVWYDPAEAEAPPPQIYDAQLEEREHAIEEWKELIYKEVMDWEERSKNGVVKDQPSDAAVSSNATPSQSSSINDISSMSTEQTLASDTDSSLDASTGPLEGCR
# Method: NVS_ENZ_hJNK2 is a biochemical, single-readout assay that uses extracted gene-proteins in a cell-free assay. Measurements were taken 1 hour after chemical dosing in a 384-well plate.NVS_ENZ_hJNK2 is one of one assay component(s) measured or calculated from the NVS_ENZ_hJNK2 assay. It is designed to make measurements of enzyme activity, a form of enzyme reporter, as detected with fluorescence intensity signals by Fluorescence and electrophoretic mobility shift technology.Data from the assay component NVS_ENZ_hJNK2 was analyzed into 1 assay endpoint. This assay endpoint, NVS_ENZ_hJNK2, was analyzed in the positive analysis fitting direction relative to DMSO as the negative control and baseline of activity. Using a type of enzyme reporter, loss-of-signal activity can be used to understand changes in the enzymatic activity as they relate to the gene MAPK9. Furthermore, this assay endpoint can be referred to as a primary readout, because this assay has produced multiple assay endpoints where this one serves a enzymatic activity function. To generalize the intended target to other relatable targets, this assay endpoint is annotated to the kinase intended target family, where the subfamily is serine/threonine kinase. […]
# [5] = target: human Mitogen- and Stress-activated Protein Kinase-1 (Msk1), RPS6KA5 (gene 9252) (UniProt O75582); assay: NVS_ENZ_hMsk1: NovaScreen (NVS) Enzymatic Assay for human Mitogen- and Stress-activated Protein Kinase-1 (Msk1) (AID 2283187)
# Sequence of human Mitogen- and Stress-activated Protein Kinase-1 (Msk1), RPS6KA5 (gene 9252) (O75582 whole entry, looked up): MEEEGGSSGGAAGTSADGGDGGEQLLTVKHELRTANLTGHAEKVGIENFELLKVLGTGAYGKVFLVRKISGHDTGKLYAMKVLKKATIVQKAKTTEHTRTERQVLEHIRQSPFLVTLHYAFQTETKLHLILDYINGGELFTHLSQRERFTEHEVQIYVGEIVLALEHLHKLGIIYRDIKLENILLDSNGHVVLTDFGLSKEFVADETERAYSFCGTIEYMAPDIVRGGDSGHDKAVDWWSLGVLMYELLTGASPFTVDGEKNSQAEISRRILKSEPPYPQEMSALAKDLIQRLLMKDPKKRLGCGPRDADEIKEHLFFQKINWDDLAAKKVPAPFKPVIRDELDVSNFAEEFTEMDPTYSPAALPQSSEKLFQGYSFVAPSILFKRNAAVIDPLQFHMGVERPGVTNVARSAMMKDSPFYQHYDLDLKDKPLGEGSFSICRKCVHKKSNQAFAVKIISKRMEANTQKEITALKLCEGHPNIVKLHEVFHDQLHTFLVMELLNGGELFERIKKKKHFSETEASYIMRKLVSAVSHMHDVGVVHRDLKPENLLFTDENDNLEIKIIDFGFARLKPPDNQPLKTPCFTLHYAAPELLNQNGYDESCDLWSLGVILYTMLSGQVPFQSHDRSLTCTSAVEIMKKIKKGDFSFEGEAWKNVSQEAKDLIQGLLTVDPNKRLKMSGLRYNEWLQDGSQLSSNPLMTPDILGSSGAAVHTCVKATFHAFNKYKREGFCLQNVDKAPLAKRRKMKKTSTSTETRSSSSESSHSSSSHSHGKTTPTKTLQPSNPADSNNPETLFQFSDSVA
# Summary of the method: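 Chemicals first run in duplicate at 25 uM, with actives followed up in singleton concentration series to 50 uM maximum. Enzyme activity came from substrate/product mobility-shift separation with fluorescence detection after 1 h incubation of the recombinant protein.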
# [6] = target: human Matrix Metalloproteinase-3 (MMP3), MMP3 (gene 4314) (UniProt P08254); assay: NVS_ENZ_hMMP3: NovaScreen (NVS) Enzymatic Assay for human Matrix Metalloproteinase-3 (MMP3) (AID 2283185)
# Sequence of human Matrix Metalloproteinase-3 (MMP3), MMP3 (gene 4314) (P08254 whole entry, looked up): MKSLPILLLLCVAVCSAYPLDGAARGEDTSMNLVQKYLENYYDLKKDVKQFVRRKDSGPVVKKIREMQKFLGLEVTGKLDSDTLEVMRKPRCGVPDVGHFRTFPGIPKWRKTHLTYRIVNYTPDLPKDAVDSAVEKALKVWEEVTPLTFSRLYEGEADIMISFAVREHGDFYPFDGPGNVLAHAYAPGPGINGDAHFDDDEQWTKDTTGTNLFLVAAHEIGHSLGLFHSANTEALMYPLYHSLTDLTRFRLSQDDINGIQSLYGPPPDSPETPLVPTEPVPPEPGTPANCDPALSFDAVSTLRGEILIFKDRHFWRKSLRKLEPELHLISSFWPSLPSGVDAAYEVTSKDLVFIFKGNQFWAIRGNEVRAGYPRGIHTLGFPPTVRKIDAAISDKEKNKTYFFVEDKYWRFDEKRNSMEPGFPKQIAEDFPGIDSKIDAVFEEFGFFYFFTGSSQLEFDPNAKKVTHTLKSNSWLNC
# Summary of the method: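 Fluorescent substrate turnover by recombinant MMP3 read after 1 h, signal loss scored against DMSO. Compounds first run in duplicate at 25 uM single dose, then actives confirmed by concentration series.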
# [7] = target: human Matrix Metalloproteinase-2 (MMP2), MMP2 (gene 4313) (UniProt P08253); assay: NVS_ENZ_hMMP2: NovaScreen (NVS) Enzymatic Assay for human Matrix Metalloproteinase-2 (MMP2) (AID 2283184)
# Sequence of human Matrix Metalloproteinase-2 (MMP2), MMP2 (gene 4313) (P08253 whole entry, looked up): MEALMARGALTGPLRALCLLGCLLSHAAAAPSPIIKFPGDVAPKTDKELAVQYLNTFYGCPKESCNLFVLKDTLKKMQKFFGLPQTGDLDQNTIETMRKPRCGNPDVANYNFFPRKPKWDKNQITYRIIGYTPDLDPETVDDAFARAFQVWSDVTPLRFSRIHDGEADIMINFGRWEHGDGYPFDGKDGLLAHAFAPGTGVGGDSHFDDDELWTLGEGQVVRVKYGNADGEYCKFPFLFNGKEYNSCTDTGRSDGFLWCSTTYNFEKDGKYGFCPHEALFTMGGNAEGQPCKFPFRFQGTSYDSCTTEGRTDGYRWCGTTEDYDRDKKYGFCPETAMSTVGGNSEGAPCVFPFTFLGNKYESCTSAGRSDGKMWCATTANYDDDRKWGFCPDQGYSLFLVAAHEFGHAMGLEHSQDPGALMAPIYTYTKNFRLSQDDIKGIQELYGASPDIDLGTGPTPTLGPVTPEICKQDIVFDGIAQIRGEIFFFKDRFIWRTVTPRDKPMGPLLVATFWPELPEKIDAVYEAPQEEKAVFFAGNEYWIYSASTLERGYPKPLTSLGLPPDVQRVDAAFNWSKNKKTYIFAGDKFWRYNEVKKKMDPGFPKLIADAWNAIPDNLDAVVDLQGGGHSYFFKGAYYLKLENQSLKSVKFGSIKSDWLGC
# Method: NVS_ENZ_hMMP2 is a biochemical, single-readout assay that uses extracted gene-proteins in a cell-free assay. Measurements were taken 1 hour after chemical dosing in a 96-well plate.NVS_ENZ_hMMP2 is one of one assay component(s) measured or calculated from the NVS_ENZ_hMMP2 assay. It is designed to make measurements of enzyme activity, a form of enzyme reporter, as detected with fluorescence intensity signals by Fluorescence technology.Data from the assay component NVS_ENZ_hMMP2 was analyzed into 1 assay endpoint. This assay endpoint, NVS_ENZ_hMMP2, was analyzed in the positive analysis fitting direction relative to DMSO as the negative control and baseline of activity. Using a type of enzyme reporter, loss-of-signal activity can be used to understand changes in the enzymatic activity as they relate to the gene MMP2. Furthermore, this assay endpoint can be referred to as a primary readout, because this assay has produced multiple assay endpoints where this one serves a enzymatic activity function. To generalize the intended target to other relatable targets, this assay endpoint is annotated to the protease intended target family, where the subfamily is matrix metalloproteinase.
# Binding assays used specific radioligands (tritiated, iodinated) with non-radioactive competitive displacement ligands in agonist or antagonist protocols (as indicated) and various reference compounds and inhibitors to titrate specific binding to receptors and transporters. Most enzyme assays (CYPs, kinases, phosphatases, proteases, HDACs) used recombinant protein and specific substrates (fluorescence mostly, some colorimetric and radioactive) and inhibitors, followed by a biochemical separation of substrate and product. All assays for the biochemical HTS were initially run in duplicate at a single concentration (10 uM for CYP450 assays and 25 uM for all others). […] Each assay was run with positive and negative controls, and concurrent controls on every plate. The follow-up (secondary) screen tested active chemical-pairs in concentration series, as well as a few additional assays not tested in the primary screen, some selected negative inactives, and several cases re-run in the concentration series for confirmatory purposes.
# [8] = target: human Matrix Metalloproteinase-7 (MMP7), MMP7 (gene 4316) (UniProt P09237); assay: NVS_ENZ_hMMP7: NovaScreen (NVS) Enzymatic Assay for human Matrix Metalloproteinase-7 (MMP7) (AID 2283183)
# Sequence of human Matrix Metalloproteinase-7 (MMP7), MMP7 (gene 4316) (P09237 whole entry, looked up): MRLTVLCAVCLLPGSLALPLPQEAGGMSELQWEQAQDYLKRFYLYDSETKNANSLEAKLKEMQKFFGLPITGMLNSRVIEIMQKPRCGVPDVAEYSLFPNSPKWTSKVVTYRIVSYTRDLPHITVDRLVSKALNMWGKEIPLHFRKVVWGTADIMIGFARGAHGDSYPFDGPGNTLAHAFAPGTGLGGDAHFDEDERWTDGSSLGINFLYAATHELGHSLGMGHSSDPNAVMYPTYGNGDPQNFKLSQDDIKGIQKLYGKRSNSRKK
# Summary of the method: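 Compounds first tested at 25 uM in duplicate, then at up to 50 uM in concentration series if active. Protease activity measured by fluorescence intensity 1 h after dosing, with fitting relative to DMSO.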
# [9] = target: human LYN Proto-Oncogene, Src family Tyrosine Kinase (LynA), LYN (gene 4067) (UniProt P07948); assay: NVS_ENZ_hLynA: NovaScreen (NVS) Enzymatic Assay for human LYN Proto-Oncogene, Src family Tyrosine Kinase (LynA) (AID 2283173)
# Sequence of human LYN Proto-Oncogene, Src family Tyrosine Kinase (LynA), LYN (gene 4067) (P07948 whole entry, looked up): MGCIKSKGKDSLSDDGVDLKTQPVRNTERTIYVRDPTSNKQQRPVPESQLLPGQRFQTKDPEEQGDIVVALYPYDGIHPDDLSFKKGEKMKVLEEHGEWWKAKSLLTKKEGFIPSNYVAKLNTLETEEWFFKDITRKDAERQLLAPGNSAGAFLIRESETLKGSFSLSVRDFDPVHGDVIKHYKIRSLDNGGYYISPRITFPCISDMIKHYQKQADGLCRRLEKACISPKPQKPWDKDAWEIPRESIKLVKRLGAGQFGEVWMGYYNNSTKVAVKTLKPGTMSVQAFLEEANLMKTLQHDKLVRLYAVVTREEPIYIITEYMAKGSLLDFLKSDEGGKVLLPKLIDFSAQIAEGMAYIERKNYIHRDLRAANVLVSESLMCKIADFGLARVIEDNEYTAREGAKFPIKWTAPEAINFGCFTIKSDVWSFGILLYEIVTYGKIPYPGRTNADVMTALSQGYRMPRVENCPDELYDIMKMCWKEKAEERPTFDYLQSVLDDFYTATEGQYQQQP
# Summary of the method: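 Recombinant kinase with fluorescent substrate; product separated from substrate by electrophoretic mobility shift and read 1 h after dosing. Duplicate screen at 25 uM, then concentration-response up to 50 uM; activity scored as signal loss against DMSO.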
# [10] = target: human MAP Kinase-Activated Protein Kinase 2 (MAPKAPK2), MAPKAPK2 (gene 9261) (UniProt P49137); assay: NVS_ENZ_hMAPKAPK2: NovaScreen (NVS) Enzymatic Assay for human MAP Kinase-Activated Protein Kinase 2 (MAPKAPK2) (AID 2283178)
# Sequence of human MAP Kinase-Activated Protein Kinase 2 (MAPKAPK2), MAPKAPK2 (gene 9261) (P49137 whole entry, looked up): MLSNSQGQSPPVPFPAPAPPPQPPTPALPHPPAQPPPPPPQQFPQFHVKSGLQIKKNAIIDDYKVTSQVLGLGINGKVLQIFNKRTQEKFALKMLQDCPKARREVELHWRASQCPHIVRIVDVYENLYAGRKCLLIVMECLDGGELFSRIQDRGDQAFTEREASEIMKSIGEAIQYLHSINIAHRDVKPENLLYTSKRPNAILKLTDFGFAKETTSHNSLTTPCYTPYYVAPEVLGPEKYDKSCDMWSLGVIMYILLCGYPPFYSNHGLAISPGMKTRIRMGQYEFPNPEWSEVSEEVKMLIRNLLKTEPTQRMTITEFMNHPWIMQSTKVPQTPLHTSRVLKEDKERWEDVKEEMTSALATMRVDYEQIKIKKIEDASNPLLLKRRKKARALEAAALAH
# Summary of the method: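 Chemicals screened in duplicate at 25 uM, then to 50 uM top concentration in concentration-response, against recombinant human MAPKAPK2; substrate conversion read 1 hr post-dosing by fluorescence after electrophoretic mobility-shift separation, loss-of-signal relative to DMSO.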
smiles,measurement,setting,value
CC(C)(C)c1csc(-c2cc3cc(OCc4ccccc4CC(=O)O)ccc3o2)n1,outcome,[1],inactive
CCOC(=O)O[C@H](C)OC(=O)c1ccc2c(c1)cc(C(=O)NC1CCN(C(C)C)CC1)n2Cc1cc(-c2ccc(Cl)s2)on1,AC50,[2],15.2 µM (active)
same,AC50,[3],30.9 µM (active)
COc1cc(C(=O)NC2CCN(C)CC2)ccc1Nc1ncc2c(n1)N(C1CCCC1)CC(F)(F)C(=O)N2C,outcome,[4],inactive
same,outcome,[1],inactive
O=C(O)c1ccccc1C(=O)OCc1ccccc1,outcome,[5],inactive
CCCCCCCCOc1ccc(C(=O)c2ccccc2)c(O)c1,outcome,[6],inactive
NCc1cccc(C2CCN(C(=O)c3ccc(C#Cc4ccccc4F)o3)CC2)c1,AC50,[2],19.5 µM (active)
same,AC50,[7],10.1 µM (active)
same,AC50,[3],30.1 µM (active)
CCCCOC(=O)c1ccc(O)cc1,AC50,[2],25 µM (active)
same,outcome,[6],inactive
COCC(C)OCC(C)OCC(C)O (configuration not stated),outcome,[2],inactive
same,outcome,[8],inactive
O=CCCCC=O,outcome,[1],inactive
O=C1O[C@H]([C@@H](O)CO)C(O)=C1O,outcome,[6],inactive
O=C(O)Cn1c(=O)n(Cc2ccc(Br)cc2F)c(=O)c2ccc(Cl)cc21,outcome,[8],inactive
C[C@]12CC[C@@H]3c4ccc(O)cc4CC[C@H]3[C@@H]1CC[C@H]2O,outcome,[8],inactive
O=C(O)Cc1cc(I)c(Oc2ccc(O)c(I)c2)c(I)c1,outcome,[6],inactive
CCN(Cc1cccnc1)C(=O)c1cccc(Cl)c1[C@]1(C)C(=O)N(Cc2ccc(OC)cc2OC)c2ccc(Cl)cc21,AC50,[2],9.38 µM (active)
same,AC50,[7],14.8 µM (active)
same,outcome,[6],inactive
same,AC50,[3],24.9 µM (active)
CO[C@H]1/C=C/O[C@@]2(C)Oc3c(C)c(O)c4c(O)c(c(/C=N/N5CCN(C)CC5)c(O)c4c3C2=O)NC(=O)/C(C)=C\C=C\[C@H](C)[C@H](O)[C@@H](C)[C@@H](O)[C@@H](C)[C@H](OC(C)=O)[C@@H]1C,outcome,[2],inactive
same,outcome,[8],inactive
same,outcome,[7],inactive
CC(C)(c1cc(Br)c(O)c(Br)c1)c1cc(Br)c(O)c(Br)c1,outcome,[7],inactive
CCN(Cc1cccc(S(=O)(=O)O)c1)c1ccc(C(=C2C=CC(=[N+](CC)Cc3cccc(S(=O)(=O)O)c3)C=C2)c2ccccc2S(=O)(=O)[O-])cc1,AC50,[7],10.3 µM (active)
same,AC50,[6],16.1 µM (active)
c1ccc2ccccc2c1,outcome,[1],inactive
same,outcome,[5],inactive
CC/C(=C(/CC)c1ccc(O)cc1)c1ccc(O)cc1,outcome,[1],inactive
same,outcome,[7],inactive
O=C1CCC(C2CCCCC2)CC1,outcome,[6],inactive
CCN(CC)C(=O)c1cc(S(=O)(=O)Cc2ccccc2)c(N2CCC(c3ccccc3)CC2)cc1N(CC)CCN(C)C,outcome,[9],inactive
same,outcome,[5],inactive
O=C=NCCCCCCN=C=O,outcome,[3],inactive
CN(C)c1ccc(C(=C2C=CC(=[N+](C)C)C=C2)c2ccc(N(C)C)cc2)cc1,outcome,[6],inactive
same,AC50,[3],14.5 µM (active)
CCCC(=O)OCCC(C)C,outcome,[4],inactive
same,outcome,[1],inactive
CN1C(=O)N(c2ccccc2Br)Cc2cnc(Nc3ccc4c(c3)OCC(CO)O4)nc21 (configuration not stated),outcome,[10],inactive
same,outcome,[6],inactive
Cc1cc2c(cc1C(F)(F)F)N(C(=O)Nc1ccc(Oc3cccnc3C)nc1)CC2,outcome,[10],inactive
COc1ccc2cc(S(=O)(=O)N[C@H](CC(=O)N[C@H](Cc3ccc(CN4[C@H](C)CCC[C@@H]4C)cc3)C(=O)N(C)C(C)C)c3ccc4c(c3)OCO4)ccc2c1,outcome,[3],inactive
O=C(O)c1ccccc1-n1cc(C(=O)O)c(=O)c2cc(Nc3c(F)cc(F)cc3Cl)c(Cl)cc21,AC50,[6],21.8 µM (active)
CCCCCCCCOC(=O)c1cc(O)c(O)c(O)c1,outcome,[10],inactive
same,AC50,[2],2.83 µM (active)
same,AC50,[8],22.1 µM (active)
same,AC50,[7],1.47 µM (active)
same,AC50,[6],5.82 µM (active)
same,AC50,[3],1.09 µM (active)
CCCOC(=O)c1cc(O)c(O)c(O)c1,AC50,[6],11.9 µM (active)
CN(C)C(=O)C1(N2CCCCC2)CCN(CC[C@@]2(c3ccc(Cl)c(Cl)c3)CN(C(=O)c3ccccc3)CCO2)CC1,outcome,[3],inactive
Cc1oc2c(NC(=O)c3c(Cl)cccc3Cl)cccc2c1C(C)(C)O,outcome,[10],inactive
CCCCCCCCCCCC[N+](C)(C)C,outcome,[7],inactive
Cc1c2ccccc2c(C)c2c1ccc1ccccc12,outcome,[2],inactive
